Shown are actives, neighbours in structure and some others; about 2.3% of the full set was active somewhere.
M1 ag parental: nonselective activator or artifact in parental CHO-K1 cells; Fluo-8 calcium fluorescence; scaled to maximal ATP response, vehicle zero; activation, % at 3 µM; 0.48% of 360,000 active; in the data active = activation above about 15%;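 note: untransfected CHO-K1 host cells lacking M1 receptor as counterscreen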
CHO-K1 Ca PAM: nonselective activator or artifact in parental CHO-K1 calcium assay | activation, % at 3 µM | 0.02% of 360,000 active | ATP EC20, Fluo-8 calcium fluorescence; 0% at ATP EC20, 100% at ATP max;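 active = activation above the run cutoff, the mean activation of all test compounds plus 3 SD, cut at about 40% in these data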;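 note: peak over basal fluorescence ratio in a 140 s read after ATP addition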
M1 ag: human M1 muscarinic receptor agonism; P11229; CHO-K1 hM1, Fluo-8 calcium fluorescence, agonist mode; 0% DMSO, 100% acetylcholine EC100; activation, % at 3 µM; 0.33% of 360,000 active;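 active = activation above the run's mean compound activation plus 3 SD, cut at about 16% in these data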;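 note: peak over basal fluorescence ratio within a 140 s kinetic read after compound addition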
Target sequence (P11229 whole entry, looked up): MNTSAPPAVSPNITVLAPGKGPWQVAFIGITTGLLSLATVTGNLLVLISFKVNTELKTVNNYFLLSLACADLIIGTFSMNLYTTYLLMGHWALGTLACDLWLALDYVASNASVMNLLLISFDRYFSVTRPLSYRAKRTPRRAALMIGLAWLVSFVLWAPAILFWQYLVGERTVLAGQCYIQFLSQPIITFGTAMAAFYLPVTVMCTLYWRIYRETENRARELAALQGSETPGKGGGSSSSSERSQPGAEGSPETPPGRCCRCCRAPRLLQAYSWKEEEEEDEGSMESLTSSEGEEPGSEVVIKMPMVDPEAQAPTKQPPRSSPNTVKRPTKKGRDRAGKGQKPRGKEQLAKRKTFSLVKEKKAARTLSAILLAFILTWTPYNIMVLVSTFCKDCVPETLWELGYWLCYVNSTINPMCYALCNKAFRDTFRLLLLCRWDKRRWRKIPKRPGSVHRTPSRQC
M1 antag: antagonists of human M1 muscarinic receptor; inhibition, % at 3 µM; CHO-K1 hM1, Fluo-8 calcium fluorescence, ACh EC80 antagonist; P11229; 1.3% of 360,000 active; AID 588852;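 active = percent inhibition above its own plate's cutoff, namely the mean of that plate's compound wells plus 3 SD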;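 note: peak over basal fluorescence ratio during 140 s after agonist addition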
CHO-K1 Ca antag: M1 antagonist counterscreen hit in parental CHO-K1 cells. ATP-induced calcium, Fluo-8 fluorescence. inhibition, % at 3 µM. 0.6% of 360,000 active;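 active = inhibition above a per-plate cutoff, the plate's mean sample inhibition plus 3 SD, cut at about 24% in these data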
M1 PAM: potentiates human M1 receptor response to acetylcholine. 0.088% of 360,000 active. AID 588819. P11229. activation, % at 3 µM. CHO-K1 hM1, Fluo-8 calcium fluorescence, ACh EC20; 0% = ACh EC20, 100% = maximal ACh; in the data active = activation above about 19%, passing the limit was not always enough
Each line names hits and unclear results; the compound was inactive in the other large screens.

Clc1ccc(OCCN2CCN(c3ncnc4sccc34)CC2)cc1	M1 antag 25, CHO-K1 Ca antag 34
CCC(NC(=O)c1ccc2nc(Cc3ccc(OC)cc3)oc2c1)c1ccncc1 (stereo not given)	M1 ag parental 15
CCOc1ccccc1N(CC(=O)N1CCCCCC1)S(=O)(=O)c1ccc(C)cc1	none
O=c1[nH]c(/C=C\c2cccc(Cl)c2)nc(O)c1[N+](=O)[O-]	none
CC(C)CNC(=O)C1c2ccccc2Oc2ccccc21	none
CC(C)CC(=O)N1CCC(N(CCc2ccccc2)Cc2ccccc2)CC1	M1 antag 56.9
O=C(CN1CCN(S(=O)(=O)c2ccc(Br)cc2)CC1)Nc1ccc2c(c1)OCO2	M1 ag parental 22
C[C@@H]1CN([C@@H](C)CO)C(=O)CCCn2nncc2CO[C@H]1CN(C)S(=O)(=O)c1ccc(-n2cccn2)cc1	none
CCCC(=O)Nc1ccc(S(=O)(=O)N2CCCC2)cc1	none
CCC1=NN(C(=O)c2ccc(Cl)cc2)C(O)(c2ccc(C)cc2)C1 (stereo not given)	none
COc1ccc(CN(C)S(=O)(=O)c2nnc(NC(=O)c3cccc(F)c3)s2)cc1	CHO-K1 Ca antag 24
O=C1CC(=Nc2ccc([N+](=O)[O-])cc2)NN1c1c(Cl)cc(Cl)cc1Cl	none
COC(=O)C1CCC(=O)N1C(c1ccc(OC)cc1)c1cc(OC)c(OC)c(OC)c1 (stereo not given)	none
Cc1ccc(-c2csc(NC(=O)c3cc([N+](=O)[O-])ccc3N3CCOCC3)n2)cc1	none
COc1cc(/C=C2/SC(=S)NC2=O)ccc1OS(=O)(=O)c1ccc(C)cc1	CHO-K1 Ca antag 24.8
CCC(=O)C1CCCN(C(=O)c2ccc(OC3CCN(C(=O)c4cccnc4)CC3)cc2)C1 (stereo not given)	none
CN(C)c1ccc(/C=N/NC(=O)CNC(=O)c2ccc3c(c2)OCCO3)cc1	none
Cc1sc2ncnc(N3CCC(C(=O)NNC(=O)COc4ccc(Cl)cc4)CC3)c2c1C	none
COc1ccc(NC(=O)COc2cccnc2[N+](=O)[O-])cc1OC	none
CCOC(=O)c1ccc(N2CC(O)=C(c3nc4ccccc4c(=O)[nH]3)C2=N)cc1	CHO-K1 Ca antag 24.1
COc1ccc(/C=C2\SC(=O)NC2=S)cc1OC	M1 ag parental 20.9
CC(=O)N/C(=C\c1ccccc1)C(=O)OCc1cccc(S(=O)(=O)N(C)C)c1	M1 ag parental 15
CCOC(=O)c1cc2sccc2n1CC(=O)Nc1ccc(OC)cc1	none
Clc1nnc(Cl)c2c1ncn2Cc1ccccc1	none
Cc1cccnc1C(NC(=O)C1CCN(Cc2ccc3ccccc3n2)CC1)c1ccc(Cl)cc1 (stereo not given)	M1 antag 31
Cc1c(NC(=O)Nc2ccc(Cl)c(Cl)c2)c(=O)n(-c2ccccc2)n1C	M1 antag 39.8
CC1=[N+](C)N(c2ccccc2)C(=O)C1N=Cc1c(Cl)cccc1Cl (stereo not given)	M1 ag parental 16
CCc1nnc(NC(=O)C2CC(=O)N(c3ccc(C)cc3)C2)s1 (stereo not given)	CHO-K1 Ca antag 24
Cc1c2cnn(-c3ccccc3)c(=O)c2c(C)n1CCCC(=O)N1CCN(C2CCCCC2)CC1	M1 ag 38
CNC(=O)C1CC(=O)N(CCc2ccc(C)cc2)C1 (stereo not given)	none
Cc1ccc(CN2CCC(c3cc(-c4ccc(Cl)cc4)n[nH]3)CC2)cc1	M1 ag parental 15.5
O=c1[nH]c(/C=C\c2cccc(F)c2)nc(O)c1[N+](=O)[O-]	CHO-K1 Ca PAM 41
CC1CN(C(=O)COC(=O)c2ccc(Cl)c(S(=O)(=O)N3CCCCC3)c2)CC(C)O1 (stereo not given)	M1 ag parental 19.6
Cc1ccc(C2N(c3ccccc3)C(=S)N3CCCN23)cc1 (stereo not given)	M1 antag 85
CC1=CC(C)(C)N(C(=O)c2ccccc2)c2ccc(C)cc21	M1 ag 28
N#Cc1cc2nc(O)c(O)nc2cc1[N+](=O)[O-]	none
CCN(Cc1ccc2c(c1)OCCO2)C(=O)CN1C(=O)NC2(CCc3ccccc32)C1=O (stereo not given)	none
CCC(=O)NC(=S)NNC(=O)COc1ccc(Br)cc1	none
COc1ccc(C(=O)NCc2nnc(SCC(=O)Nc3cc(Cl)ccc3OC)o2)cc1	none
CC(C)Oc1ccccc1/C=N/NC(=O)c1ccc(F)cc1	M1 PAM 22.0
COc1cccc(Cl)c1NC(=O)N1CCN(c2ccnc3cc(Cl)ccc23)CC1	M1 antag 34.3
COc1cc(-c2cc3nc4ccccc4n3c(N)c2C#N)cc(OC)c1OC	M1 antag 37
Cc1ccc(N(CC(=O)Nc2cccc(C)c2)S(=O)(=O)c2cccc3nonc23)cc1	none
Cc1ccccc1S(=O)(=O)Cc1ccc(C(=O)NCCCOC(C)C)o1	none
C[C@@H]1CN([C@@H](C)CO)C(=O)c2cc(C#CCN(C)C)cnc2O[C@H]1CN(C)Cc1ccc2c(c1)OCO2	M1 antag 61.8
Cc1ccc(OCCC(=O)OCC(=O)c2c(N)n(CC(C)C)c(=O)n(C)c2=O)cc1	none
COc1ccc(NC(=O)c2ccccc2-c2ccccc2)c(C)c1	none
CC(C)(C)NC(=O)NC(=O)CSc1nnc(-c2ccccc2F)n1N	CHO-K1 Ca antag 33.3
CC1(C(=O)NS(=O)(=O)c2ccccc2Cl)CCN1C(=O)C1(c2ccc(Cl)cc2)CC1 (stereo not given)	none
COc1ccc(OC(C)C(=O)NC(C)c2ccccc2)cc1 (stereo not given)	none
c1ccc(-c2csc3ncnc(NCc4ccccn4)c23)cc1	M1 antag 42.9
Cc1ccc(C(C)NC(=O)/C(C#N)=C\c2c(C)[nH]c3ccccc23)cc1 (stereo not given)	M1 ag 21
CC1CCc2nn(CC(=O)N3CCc4ccccc43)cc2C1 (stereo not given)	M1 antag 102
Cc1ccccc1C(=O)N1CC(=O)Nc2ccc(F)cc2C1c1ccccc1 (stereo not given)	M1 ag parental 23.5
Cc1cccc[n+]1CC(=O)c1ccc(Cl)cc1	none
Cc1ccc(C)c(N(CC(=O)NCCc2ccccc2)C(=O)CCC(=O)Nc2ccccn2)c1	none
CN(C)C1=NC[C@H](Cc2ccccc2)N1CCCC1CCCC1	none
Cn1nc(C(C)(C)C)cc1C(=O)NCc1ccc(N2CCCC2=O)cc1	CHO-K1 Ca antag 29
O=C(CSc1ncnc2sc(-c3ccccc3)cc12)NC1CCS(=O)(=O)C1 (stereo not given)	none
COc1ccc(C(=O)C(C)OC(=O)CCN2C(=O)C3CC=CCC3C2=O)cc1 (stereo not given)	none
CCOC(=O)c1ccc(NC(=S)NC2CC(C)(C)NC(C)(C)C2)cc1	M1 ag 41.7
Cc1cc(C(c2ccc(O)cc2)c2cc(C)c(O)cc2C)c(C)cc1O	M1 ag 42.3
N#C/C(=C\c1c[nH]c2ccccc12)C(=O)NC1CCCC1	none
S=c1[nH]nc(-c2ccncc2)n1/N=C/c1cccc(Cl)c1	none

Bioassay records as filed in PubChem.
